sEH inhibitor: soluble epoxide hydrolase (human) inhibition; P34913; AID 707; inhibition, % at 2 µM; recombinant human sEH enzymatic activity assay; 91,000 tested, 0.34% active; in the data active = inhibition above about 80%
Target sequence (P34913 whole entry, looked up): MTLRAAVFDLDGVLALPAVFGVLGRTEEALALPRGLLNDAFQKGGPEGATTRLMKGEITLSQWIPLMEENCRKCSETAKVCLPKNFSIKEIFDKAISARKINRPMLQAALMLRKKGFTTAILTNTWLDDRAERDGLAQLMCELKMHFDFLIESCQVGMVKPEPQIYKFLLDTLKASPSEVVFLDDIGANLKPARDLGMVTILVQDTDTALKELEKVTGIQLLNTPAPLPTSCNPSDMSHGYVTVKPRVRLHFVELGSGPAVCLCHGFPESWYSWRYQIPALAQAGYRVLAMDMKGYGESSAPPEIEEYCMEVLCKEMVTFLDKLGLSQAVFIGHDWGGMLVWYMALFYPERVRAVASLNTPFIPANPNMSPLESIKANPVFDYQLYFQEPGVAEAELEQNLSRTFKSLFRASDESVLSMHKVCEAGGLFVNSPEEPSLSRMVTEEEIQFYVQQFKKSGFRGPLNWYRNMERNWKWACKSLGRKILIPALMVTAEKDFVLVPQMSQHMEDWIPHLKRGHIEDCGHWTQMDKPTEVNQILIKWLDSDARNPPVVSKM
CYP2C19 inh: human CYP2C19 inhibition; P33261; CYP2C19 Supersomes, luciferin-H EGE luminescence, 30 min; inhibition, % at 5 µM; 96,000 tested, 21% active; AID 778;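 active = CYP2C19 inhibition above a set limit at 5 µM in the primary screen, cut at about 50% in these data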;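 also: plate controls were negative control wells for no effect and 2.5 mM tranylcypromine positive control for full effect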
CYP2C9 act: activators of human CYP2C9. 96,000 tested, 1.4% active. activation factor at 5 µM. recombinant CYP2C9, luciferin-H conversion, luminescence; active compounds read high; factor 1 = untreated enzyme, 0 = blocked. P11712. AID 1024;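 active = activation factor of 2 or more for CYP2C9 at a 5 µM dose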;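 also: 0 = sulfaphenazole-blocked wells and 1 = vehicle-only wells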
CYP2C19 activ: increases human CYP2C19 enzyme activity | activation factor at 5 µM | 96,000 tested, under 10 active | recombinant CYP2C19, luciferin-H EGE luminescence; active compounds read high; 0 = fully inhibited enzyme, 1 = untreated enzyme | AID 1025;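 active = activation factor of at least 2 at 5 µM in the primary screen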;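 also: 0 = wells with 2.5 mM tranylcypromine and 1 = vehicle-only wells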
sEH activator: increases human soluble epoxide hydrolase activity. purified human sEH enzymatic activity, activator screen. activation, % at 2 µM. AID 717. P34913. 91,000 tested, 0.04% active; in the data active = activation above about 37%
CYP2C9 inhib: human CYP2C9 inhibition; P11712; CYP2C9 Supersomes, luciferin-H conversion, luminescence; inhibition, % at 5 µM; 96,000 tested, 20% active; AID 777;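 active = blocking of liver enzyme CYP2C9 beyond about 50% at 5 µM, limit read from the data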
* marks the source's active call; other numbers are inactive results; · = not tested or not shown. Hits are enriched below; roughly 27% of the tested compounds scored in any of these assays.

SMILES	sEH inhibitor	CYP2C19 inh	CYP2C9 act	CYP2C19 activ	sEH activator	CYP2C9 inhib
COc1ccc(C)cc1S(=O)(=O)Nc1cccc(Cl)c1	4.4	38.7	0.5	0.6	-4.3	47.5
O=C(Cc1coc2ccc3ccccc3c12)Nc1nccs1	20.1	11.3	0.6	0.9	-21.5	38.9
COC(=O)c1ccc(C2CC(=O)Nc3cc(OC)c(OC)c(OC)c32)cc1 (configuration not stated)	19.0	93.3*	0.1	0.1	-16.5	87.9*
CC1CCN(C(=O)CSc2nc(N)cc(N)n2)CC1	-8.7	2.3	1	1	6.2	0.0
CCOc1ccc(-c2nnn(CC(=O)Nc3cccc(OC)c3)n2)cc1OCC	-5.7	45.9	0.8	0.5	3.2	19.6
CCOC(=O)N1CCN(C(=O)c2ccc3c(c2)sc2nc(-c4ccccc4)cn23)CC1	2.0	49.2	0.4	0.5	-0.6	57.3*
CCc1ccc2[nH]c(=O)c(CN(CCCN3CCOCC3)C(=O)Nc3ccc(F)cc3)cc2c1	-9.5	55.3*	0.6	0.4	10.2	43.5
O=C(Cn1c(-c2cscn2)nc2ccccc21)Nc1ccccc1F	-0.4	45.3	0.9	0.5	-0.8	11.1
Cc1cccc(-n2c(SCc3cc(=O)n4ccsc4n3)nc3ccccc3c2=O)c1	-7.7	22.0	0.5	0.8	10.9	49.5
COc1ccc(-c2ccc(-c3noc(C(C)C)n3)c(OC)n2)cc1	-20.8	66.2*	0.3	0.3	18.8	72.5*
CCOC(=O)C(Sc1nnc2c3ccccc3n(CC)c2n1)C(=O)OCC	-0.2	32.2	0.6	0.7	4.5	36.2
c1ccc(CNc2ncnc3c2cnn3-c2ccccc2)cc1	-8.0	13.3	0.5	0.9	6.5	53.8*
CCCC(=O)Nc1nc(C)c(-c2csc(Nc3ccc(Cl)cc3)n2)s1	13.6	53.5*	0.7	0.5	-8.5	31.0
CCCc1cc2c(cc1NC(=O)c1ccccc1Cl)OCO2	-18.9	94.2*	0.5	0.1	19.8	49.3
O=C(CN1C(=O)c2ccccc2S1(=O)=O)NCc1cccnc1	-2.7	0.2	0.9	1	2.4	10.7
CCCCC(=O)NC1(C(F)(F)F)C(=O)Nc2c1c(=O)[nH]c(=O)n2Cc1ccco1 (configuration not stated)	-10.2	10.6	0.7	0.9	13.3	29.2
O=C(NCc1cccs1)c1cc2c(s1)CCCC2	23.7	63.7*	0.5	0.4	-25.2	52.5*
COc1cccc(CNC(=O)CSCc2cnn(-c3ccccc3)c2-n2cccc2)c1	22.6	92.0*	0.1	0.1	-20.1	93.8*
Cc1cc(/C=C(\C#N)C(=O)NCc2cccs2)c(C)n1-c1ccccc1F	-14.9	0.5	1	1	18.2	2.1
CC(=O)c1ccc2c3c(ccc(O)c13)CC2	15.4	32.1	2.4*	0.7	-14.9	-142.2
Cn1c(CCNC(=O)c2ccccc2F)nnc1SCc1nc2ccccc2c(=O)[nH]1	3.2	-11.8	0.4	1.1	-1.9	63.9*
CCOCCCn1c(=S)[nH]c2cc(C(=O)NCCOC)ccc2c1=O	-0.4	8.5	0.9	0.9	0.8	7.1
CCC1Oc2ccccc2N(CC(=O)Nc2ccc(OC)cc2OC)C1=O (configuration not stated)	-2.2	44.7	0.5	0.6	2.4	45.4
CCc1ccc2[nH]c(=O)c(CN(CCN(C)C)C(=O)Nc3ccccc3OC)cc2c1	-3.5	16.2	0.9	0.8	3.2	11.6
COC(=O)c1ccccc1NC(=O)Cn1c(=O)oc2ccc(Cl)cc21	-12.7	74.2*	0.6	0.3	13.0	41.4
SMILES	sEH inhibitor	CYP2C19 inh	CYP2C9 act	CYP2C19 activ	sEH activator	CYP2C9 inhib
O=C(Nc1ccccc1N1CCOCC1)c1cccs1	-7.8	·	·	·	5.9	·
CCCCCCC(=O)Nc1nc(C)c(-c2csc(Nc3cc(OC)ccc3OC)n2)s1	31.0	-4.1	0.6	1	-30.5	37.6
COc1ccc(OC)c(NS(=O)(=O)c2ccc(NC(=O)C3COc4ccccc4O3)cc2)c1 (configuration not stated)	18.3	57.1*	0.9	0.4	-19.8	11.0
O=S(=O)(c1ccccc1)c1nc(Nc2ccccc2N2CCOCC2)sc1Cl	-11.2	74.1*	0.1	0.3	13.1	88.2*
COc1ccc(NC(=S)Nc2ccc(Oc3ccccc3)cc2)cc1	25.8	-8.1	1.2	1.1	-25.4	-15.5
COc1cc(-c2nnc(SCC#CCO)o2)cc(OC)c1OC	·	15.9	0.7	0.8	·	29.3
O=C(CSc1nc(O)c(Cc2ccccc2)c(=O)[nH]1)Nc1ccccc1	-9.1	-0.3	0.9	1	7.5	7.5
Cc1nc(CS(=O)(=O)c2ccccc2)cc(Sc2ccc(Cl)cc2Cl)n1	-6.0	32.2	0.5	0.7	7.1	50.3*
Cc1ccc(NCC(=O)c2ccccc2)cc1Cl	3.0	33.5	1	0.7	-1.3	-3.5
COc1ccc(C(CNC(=O)c2cc3ccccc3cc2OC)N2CCCC2)cc1 (configuration not stated)	-9.0	3.9	0.9	1	10.6	5.0
COc1ccc(CCNS(=O)(=O)c2cccc(S(=O)(=O)N3CCCC3)c2)cc1OC	·	96.3*	0.2	0	·	83.5*
CC(=O)Nc1ccc(NC(=O)CNS(=O)(=O)c2ccc(C)cc2)cc1	-6.7	41.5	0.7	0.6	10.9	28.0
O=C(c1ccccc1)N1CCCC(c2ccc(Cl)cc2)=N1	7.6	56.8*	0.6	0.4	-8.6	44.8
CCOC(=O)c1sc2nc(C)n(CC(=O)NCC3CCCO3)c(=O)c2c1C (configuration not stated)	·	9.2	0.8	0.9	·	21.4
Brc1ccc(CSc2ncnc3nc[nH]c23)cc1	·	55.8*	0.8	0.4	·	19.0
COc1ccc(N(CC(=O)N2CCc3ccccc32)S(=O)(=O)c2c(C)nn(C)c2C)cc1	-8.9	25.6	0.4	0.7	12.9	59.7*
COc1ccc(C2c3c(ncn(CCN4CCOCC4)c3=N)Oc3ccc4ccccc4c32)cc1 (configuration not stated)	5.3	50.0*	0.4	0.5	-2.7	55.5*
CCOC(=O)C1=C(C)OC(N)=C(C#N)C1c1ccsc1 (configuration not stated)	12.3	62.8*	0.8	0.4	-10.9	21.2
Cc1ccc(NC(=O)CSCCc2ccccn2)nc1	-20.8	6.3	0.9	0.9	21.1	9.0
N#CCCN(C1CCCCC1)S(=O)(=O)CCOc1ccccc1	·	36.2	0.7	0.6	·	25.8
COCCCNC(=O)c1ccccc1NS(=O)(=O)c1ccc(C)cc1	-13.7	73.9*	0.7	0.3	12.0	31.8
CCCCC(=O)Nc1ccc(Br)cn1	9.3	57.3*	0.9	0.4	-9.7	11.9
NC(=O)C1CCN(C(=O)c2ccc(CS(=O)(=O)c3c(Cl)cccc3Cl)o2)CC1	-2.2	-11.5	0.9	1.1	0.9	8.5
CCOC(=O)C1(C)NC(c2ccc(OC)cc2OC)C2C(=O)N(c3cccc(OC)c3)C(=O)C21 (configuration not stated)	-2.5	80.4*	0.2	0.2	0.8	83.1*
O=C(NCc1ccco1)c1ccccc1Br	-9.3	2.1	1	1	11.8	-2.5
O=C(O)c1ccc(COc2ccc(CO)cc2Cl)cc1	13.6	-0.2	1	1	-10.5	-1.5

Bioassay records from PubChem BioAssay.
